Assay results reported in PubChem BioAssay AID1159580 (chemical genetic matrix, 2015).
Values joined by “and” are separate entries in the source; they are usually repeats but may differ in a detail not shown here. Equal entries are not always repeated. Out of some 5,500 compounds screened, about 2,000 (36%) were called active. Another 18% or so got no clear call; they are omitted. Cut-off read from the data, not from the text of the source: active = normalized growth mostly below about 0.91 (no sharp cut-off); inconclusive = no clear call, values can overlap the other calls; inactive = mostly above about 0.92. This is one part of the list.

Test: chemical genetic growth profiling, strain panel (AID 1159580);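 note: tested at 20 µM; growth read once vehicle control cultures reached saturation at 30 °C; 1 = growth at the plate median or of vehicle wells; lower values mean less growth of the strain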
Details: S. cerevisiae deletion strains, growth OD

Measured: normalized growth

COc1ccc(C(=O)c2ccccc2)c(O)c1
inactive: locus YAL013W, strain DEP1, stronger effect = lower value 0.914 | locus YAL021C, strain ccr4, stronger effect = lower value 0.918 | locus YBR021W, strain FUR4, stronger effect = lower value 0.975 | locus YBR229C, strain ROT2, stronger effect = lower value 0.956 | locus YCL029C, strain bik1, stronger effect = lower value 0.92 | locus YDL101C, strain DUN1, stronger effect = lower value 0.963 | locus YDL134C, strain PPH21, stronger effect = lower value 0.949 | locus YDL185W, strain tfp1, stronger effect = lower value 0.908 | locus YDR150W, strain NUM1, stronger effect = lower value 0.934 | locus YEL061C, strain CIN8, stronger effect = lower value 0.939 | locus YGL248W, strain PDE1, stronger effect = lower value 0.944 | locus YGR078C, strain PAC10, stronger effect = lower value 0.859 | locus YHR129C, strain ARP1, stronger effect = lower value 0.936 | locus YIL073C, strain SPO22, stronger effect = lower value 0.75 | locus YJL134W, strain LCB3, stronger effect = lower value 0.945 | locus YJL187C, strain SWE1 (second series), stronger effect = lower value 0.943 | locus YJR043C, strain POL32, stronger effect = lower value 0.879 | locus YJR066W, strain TOR1, stronger effect = lower value 0.835
active: locus YAL026C, strain drs2, stronger effect = lower value 0.74 | locus YAL030W, strain snc1, stronger effect = lower value 0.841 | locus YBL061C, strain skt5, stronger effect = lower value 0.762 | locus YBR009C, strain hhf1, stronger effect = lower value 0.789 | locus YBR023C, strain chs3, stronger effect = lower value 0.807 | locus YBR171W, strain sec66, stronger effect = lower value 0.769 | locus YBR231C, strain swc5, stronger effect = lower value 0.834 | locus YBR279W, strain paf1, stronger effect = lower value 0.854 | locus YCL011C, strain gbp2, stronger effect = lower value 0.78 | locus YCL016C, strain dcc1, stronger effect = lower value 0.792 | locus YCL061C, strain MRC1, stronger effect = lower value 0.791 | locus YCL069W, strain vba3, stronger effect = lower value 0.779 | locus YCR088W, strain abp1, stronger effect = lower value 0.833 | locus YDL005C, strain med2, stronger effect = lower value 0.903 | locus YDL035C, strain GPR1, stronger effect = lower value 0.855 | locus YDL040C, strain nat1, stronger effect = lower value 0.861 | locus YDL074C, strain BRE1, stronger effect = lower value 0.691 | locus YDL192W, strain arf1, stronger effect = lower value 0.808 | locus YDR001C, strain nth1, stronger effect = lower value 0.863 | locus YDR069C, strain doa4, stronger effect = lower value 0.879 | locus YDR101C, strain arx1, stronger effect = lower value 0.868 | locus YDR137W, strain rgp1, stronger effect = lower value 0.451 | locus YDR159W, strain sac3, stronger effect = lower value 0.671 | locus YDR162C, strain NBP2, stronger effect = lower value 0.671 | locus YDR195W, strain ref2 1.16 [resistant] | locus YDR297W, strain sur2, stronger effect = lower value 0.853 | locus YDR318W, strain mcm21, stronger effect = lower value 0.833 | locus YDR334W, strain swr1, stronger effect = lower value 0.859 | locus YDR335W, strain msn5, stronger effect = lower value 0.758 | locus YDR388W, stronger effect = lower value 0.881 | locus YDR392W, strain spt3, stronger effect = lower value 0.43 | locus YDR502C, strain sam2, stronger effect = lower value 0.804 | locus YEL003W, strain gim4, stronger effect = lower value 0.778 | locus YEL037C, strain rad23, stronger effect = lower value 0.841 | locus YEL061C, strain CIN8 (second series), stronger effect = lower value 0.813 | locus YER015W, strain faa2, stronger effect = lower value 0.752 | locus YER016W, strain bim1, stronger effect = lower value 0.862 | locus YER110C, stronger effect = lower value 0.891 | locus YER111C, strain swi4, stronger effect = lower value 0.797 | locus YER155C, strain BEM2 (second series), stronger effect = lower value 0.24 | locus YER155C, strain BEM2, stronger effect = lower value 0.926 | locus YER167W, strain BCK2, stronger effect = lower value 0.837 | locus YFR010W, strain ubp6, stronger effect = lower value 0.888 | locus YGL078C, strain dbp3, stronger effect = lower value 0.911 | locus YGL086W, strain mad1, stronger effect = lower value 0.828 | locus YGL167C, strain pmr1, stronger effect = lower value 0.772 | locus YGL173C, strain kem1, stronger effect = lower value 0.72 | locus YGL227W, strain vid30, stronger effect = lower value 0.84 | locus YGL240W, strain doc1, stronger effect = lower value 0.609 | locus YGL253W, strain hxk2, stronger effect = lower value 0.686 | locus YGR135W, strain pre9, stronger effect = lower value 0.729 | locus YGR229C, strain SMI1, stronger effect = lower value 0.558 | locus YGR252W, strain gcn5, stronger effect = lower value 0.666 | locus YHR013C, strain ard1, stronger effect = lower value 0.757 | locus YHR027C, strain rpn1, stronger effect = lower value 0.87 | locus YHR079C, strain IRE1 (second series), stronger effect = lower value 0.894 | locus YHR079C, strain IRE1, stronger effect = lower value 0.842 | locus YHR094C, strain hxt1, stronger effect = lower value 0.915 | locus YHR142W, strain chs7, stronger effect = lower value 0.541 | locus YHR200W, strain rpn10, stronger effect = lower value 0.861 | locus YIL066C, strain RNR3, stronger effect = lower value 0.827 | locus YIL125W, strain kgd1, stronger effect = lower value 0.898 | locus YIR030C, strain dcg1, stronger effect = lower value 0.906 | locus YJL092W, strain hpr5, stronger effect = lower value 0.827 | locus YJL095W, strain BCK1 (second series), stronger effect = lower value 0.703 | locus YJL095W, strain BCK1, stronger effect = lower value 0.699 and 0.86 | locus YJL115W, strain asf1, stronger effect = lower value 0.869 | locus YJL129C, strain trk1, stronger effect = lower value 0.649 | locus YJL154C, strain vps35, stronger effect = lower value 0.882 | locus YJL164C, strain tpk1, stronger effect = lower value 0.805 | locus YJL166W, strain qcr8, stronger effect = lower value 0.742 | locus YJL168C, strain set2, stronger effect = lower value 0.913
0.755 (active) and 0.874 (inactive): locus YHR030C, strain SLT2, stronger effect = lower value
